# Measurements reported in PubChem BioAssay.
# The source made the active and inactive calls. Unless noted, how the calls were made is not given here.
# Columns and labels:
# [1] = compound effects on lung adenocarcinoma cell viability – A549, calcein-AM fluorescence, 48 h, basal, profiling panel (AID 1162); details: higher = more signal; further: test concentration not given here
# [2] = compound effects on differentiated 3T3-L1 adipocyte viability – cell-based, 3T3-L1 adipocytes, calcein-AM fluorescence, 48 h, basal, profiling panel (AID 1163); details: 3T3-L1 adipocytes viability, higher = more signal; further: test concentration not given here
# [3] = compound effects on hepatocellular carcinoma cell viability – HepG2, calcein-AM fluorescence, 48 h, basal, profiling panel (AID 1164); details: higher = more signal; further: test concentration not given here
# [4] = compound effects on multiple myeloma cell viability – MM1S, calcein-AM fluorescence, 48 h, basal, profiling panel (AID 1165); details: higher = more signal;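 further: viability of MM1S multiple myeloma cells under basal unstimulated conditions; test concentration not given here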
# [5] = calcein-AM signal in unstimulated myeloma cells – cell-based, calcein-AM fluorescence, 48 h, PK04 Diversity Set, profiling panel (AID 1166); details: RPMI8226 myeloma viability, higher = more signal;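 further: cells grown under basal conditions without added stimulus; test concentration not given here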
# [6] = JC-1 mitochondrial signal, unstimulated HepG2 cells – cell-based, JC-1 fluorescence, 24 h, 100 nL compound, profiling panel (AID 1167); details: HepG2 mitochondrial potential, higher = more signal; further: test concentration not given here
# [7] = JC-1 mitochondrial signal, unstimulated adipocytes – cell-based, JC-1 fluorescence, 3T3-L1 adipocytes, 24 h, 100 nL compound, profiling panel (AID 1168); details: JC-1 mitochondrial fluorescence, higher = more signal, called active from +8 up or from −8 down; further: test concentration not given here
# [8] = JC-1 mitochondrial signal, unstimulated myeloma cells – cell-based, JC-1 fluorescence, RPMI8226, 24 h, 100 nL compound, profiling panel (AID 1169); details: JC-1 mitochondrial potential fluorescence, higher = more signal; further: test concentration not given here
# [9] = JC-1 mitochondrial signal, unstimulated MM1S myeloma – cell-based, JC-1 fluorescence, 24 h, 100 nL compound, profiling panel (AID 1170); details: MM1S mitochondrial potential, higher = more signal; further: test concentration not given here
# [10] = resazurin metabolic signal in A549 cells – cell-based, resazurin fluorescence, 24 h, PK04 Diversity Set, profiling panel (AID 1171); details: A549 viability, higher = more signal, called active from +8 up or from −8 down; further: test concentration not given here
# [11] = resazurin metabolic signal in HepG2 cells – cell-based, resazurin fluorescence, 24 h, PK04 Diversity Set, profiling panel (AID 1172); details: HepG2 viability, higher = more signal; further: test concentration not given here
# [12] = budding yeast growth changes without added modifier – OD600, strain BY4716, 24 h, basal condition, primary screen (AID 1173); details: S. cerevisiae BY4716 growth, OD600, 24 h; higher = more signal, called active from +8 up or from −8 down
# [13] = viability profiling in MM1S myeloma cells – cell-based, resazurin fluorescence, basal, 24 h, PK04 Diversity Set, profiling panel (AID 1174); details: higher = more signal, called active from +8 up or from −8 down; further: test concentration not given here
# [14] = biological target: Dihydroorotate dehydrogenase (quinone), mitochondrial (Plasmodium falciparum (isolate 3D7)) (UniProt Q08210); test: inhibition of P. falciparum DHODH – biochemical, C-terminal His tag, absorbance 600 nm, primary screen (AID 1175); details: PfDHODH enzyme, DCIP absorbance 600 nm; higher = more signal, called active from +8 up or from −8 down;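 further: recombinant parasite enzyme with a five histidine tag at its C terminus; test concentration not given here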
# Sequence of Dihydroorotate dehydrogenase (quinone), mitochondrial (Plasmodium falciparum (isolate 3D7)) (Q08210 whole entry, looked up): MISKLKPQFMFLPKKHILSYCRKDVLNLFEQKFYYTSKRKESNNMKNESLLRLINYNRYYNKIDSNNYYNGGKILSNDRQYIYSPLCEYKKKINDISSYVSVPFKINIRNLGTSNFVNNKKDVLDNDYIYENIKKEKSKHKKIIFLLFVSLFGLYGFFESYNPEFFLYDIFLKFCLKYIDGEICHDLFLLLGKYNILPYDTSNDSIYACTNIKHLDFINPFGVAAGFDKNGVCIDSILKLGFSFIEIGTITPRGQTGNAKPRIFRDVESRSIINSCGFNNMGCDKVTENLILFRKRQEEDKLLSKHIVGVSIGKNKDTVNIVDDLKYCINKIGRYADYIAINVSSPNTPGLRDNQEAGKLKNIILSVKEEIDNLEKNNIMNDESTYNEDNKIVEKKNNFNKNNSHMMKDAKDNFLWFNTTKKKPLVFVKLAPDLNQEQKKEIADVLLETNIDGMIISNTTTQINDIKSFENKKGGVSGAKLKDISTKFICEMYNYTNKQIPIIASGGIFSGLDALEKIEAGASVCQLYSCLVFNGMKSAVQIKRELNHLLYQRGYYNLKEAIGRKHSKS
# [15] = inhibition of PAO1 biofilm formation – strain PAO1, LB-PBS medium, absorbance 600 nm, primary screen (AID 1176); further: test concentration not given here; details: P. aeruginosa PAO1 growth/biofilm, A600, 12 h; higher = more signal
# [16] = growth modulation of vineyard yeast isolate – strain RM11-1a, OD600, basal, 24 h, primary screen (AID 1177);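 further: cultures grown under basal conditions with no added stressor; test concentration not given here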; details: S. cerevisiae RM11-1a growth, OD600, 24 h; higher = more signal, called active from +8 up or from −8 down
# [17] = growth of efflux-deficient E. coli DRC39 – strain DRC39, OD650, 24 h, E. coli filamentation inducers, primary screen (AID 1178);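 further: growth measured as culture turbidity by optical density at 650 nm; test concentration not given here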; details: E. coli DRC39 acrAB, higher = more signal, called active from +8 up or from −8 down
# [18] = growth of efflux-deficient E. coli DRC39 – strain DRC39, OD650, 48 h, E. coli filamentation inducers, primary screen (AID 1179);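 further: screen aims at cell division blockers that make cells filament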; details: E. coli DRC39 delta-acrAB growth, higher = more signal, called active from +8 up or from −8 down
# [19] = viability profiling in RPMI8226 myeloma cells – cell-based, resazurin fluorescence, basal, 24 h, PK04 Diversity Set, profiling panel (AID 1180); details: higher = more signal;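 further: RPMI8826 multiple myeloma cell line at 5000 cells per well; test concentration not given here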
# [20] = biological target: E3 ubiquitin-protein ligase XIAP (Homo sapiens) (UniProt P98170); test: small molecules binding XIAP protein – biophysical, small-molecule microarray, fluorescence 635 nm, primary screen (AID 1181); details: higher = more signal;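 further: score merges 667 nm emission and signal to noise over triplicate slides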
# Sequence of E3 ubiquitin-protein ligase XIAP (Homo sapiens) (P98170 whole entry, looked up): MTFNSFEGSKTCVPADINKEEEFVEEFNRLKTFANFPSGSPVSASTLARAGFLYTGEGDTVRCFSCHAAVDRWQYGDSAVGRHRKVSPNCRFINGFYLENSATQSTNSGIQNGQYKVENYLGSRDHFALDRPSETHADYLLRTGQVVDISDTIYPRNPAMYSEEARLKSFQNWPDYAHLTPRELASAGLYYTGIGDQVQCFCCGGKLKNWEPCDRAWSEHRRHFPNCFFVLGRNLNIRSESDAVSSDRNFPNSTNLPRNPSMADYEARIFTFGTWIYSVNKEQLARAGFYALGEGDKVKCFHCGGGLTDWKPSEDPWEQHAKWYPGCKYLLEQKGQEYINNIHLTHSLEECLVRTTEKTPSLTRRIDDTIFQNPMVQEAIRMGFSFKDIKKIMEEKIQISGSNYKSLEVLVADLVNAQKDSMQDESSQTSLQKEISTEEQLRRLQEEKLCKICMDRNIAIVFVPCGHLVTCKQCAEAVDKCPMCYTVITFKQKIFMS
smiles,measurement,setting,value
CN1C(=O)C2C(C1=O)C1C=C(CCCO)C2C(C2CC2)N1C (stereo not given),z-score,[1],-0.0397
same,z-score,[2],-0.333
same,z-score,[3],0.019
same,z-score,[4],0.828
same,z-score,[5],0.929
same,z-score,[6],1.18
same,z-score,[7],0.693 (inactive)
same,z-score,[8],-0.786
same,z-score,[9],-0.641
same,z-score,[10],-1.61 (inactive)
same,z-score,[11],-1.15
same,z-score,[12],0.275 (inactive)
same,z-score,[13],-0.228 (inactive)
same,composite z-score,[14],-2.87 (inactive)
same,z-score,[15],-0.214 (inactive)
same,z-score,[16],-0.593 (inactive)
same,z-score,[17],0.796 (inactive)
same,z-score,[18],1.44 (inactive)
same,z-score,[19],-0.965
same,composite z-score,[20],0.333
C=C(CCCC)/C(=C/C[C@@H](OC(C)=O)c1ccc(OCCO)cc1)c1cc(C(=O)OC)ccc1OC,z-score,[1],-0.144
same,z-score,[2],-0.703
same,z-score,[3],0.447
same,z-score,[4],-3.33
same,z-score,[5],-3.24
same,z-score,[6],0.621
same,z-score,[7],-1.5 (inactive)
same,z-score,[8],-0.826
same,z-score,[9],-1.3
same,z-score,[10],0.293 (inactive)
same,z-score,[11],0.353
same,z-score,[12],-0.107 (inactive)
same,z-score,[13],-1.36 (inactive)
same,composite z-score,[14],-2.64 (inactive)
same,z-score,[15],0.862 (inactive)
same,z-score,[16],-0.319 (inactive)
same,z-score,[17],0.173 (inactive)
same,z-score,[18],0.107 (inactive)
same,z-score,[19],-0.808
same,composite z-score,[20],-0.0274
COc1cccc(C)c1NC(=O)O[C@H]1[C@H](OC(=O)Nc2ccccc2)[C@@H](OC(=O)Nc2ccccc2)[C@@H](OC)O[C@@H]1CO,z-score,[1],-1.86
same,z-score,[2],0.861
same,z-score,[3],-1.9
same,z-score,[4],-2.59
same,z-score,[5],-3.26
same,z-score,[6],-0.702
same,z-score,[7],1.17 (inactive)
same,z-score,[8],-1.05
same,z-score,[9],0.0418
same,z-score,[10],-3.49 (inactive)
same,z-score,[11],-2
same,z-score,[12],0.748 (inactive)
same,z-score,[13],-3.79 (inactive)
same,composite z-score,[14],-0.0526 (inactive)
same,z-score,[15],1.28 (inactive)
same,z-score,[16],2.78 (inactive)
same,z-score,[17],0.655 (inactive)
same,z-score,[18],-0.667 (inactive)
same,z-score,[19],-2.85
same,composite z-score,[20],0.06
COCCOC(=O)N1C(=O)[C@@]2(c3cc(C#CCNC(N)=O)ccc31)[C@H](c1ccc(O)cc1)N1[C@H](c3ccccc3)[C@H](c3ccccc3)OC(=O)[C@H]1[C@@H]2C(=O)N1CCc2cc(OC)c(OC)cc2C1,z-score,[1],0.571
same,z-score,[2],-0.065
same,z-score,[3],-0.281
same,z-score,[4],-0.72
same,z-score,[5],0.542
same,z-score,[6],-1.82
same,z-score,[7],-0.338 (inactive)
same,z-score,[8],0.0593
same,z-score,[9],0.583
same,z-score,[10],0.0875 (inactive)
same,z-score,[11],-0.328
same,z-score,[12],1.66 (inactive)
same,z-score,[13],-0.202 (inactive)
same,composite z-score,[14],1.38 (inactive)
same,z-score,[15],0.902 (inactive)
same,z-score,[16],2.24 (inactive)
same,z-score,[17],-0.0681 (inactive)
same,z-score,[18],-0.119 (inactive)
same,z-score,[19],-0.242
same,composite z-score,[20],0.171
C=C(C(=O)CC[C@@H](OC(=O)c1ccccc1-c1ccccc1C(=O)O)c1ccc(CO)o1)C(C)C,z-score,[1],-0.656
same,z-score,[2],0.231
same,z-score,[3],0.473
same,z-score,[4],-1.33
same,z-score,[5],-0.951
same,z-score,[6],-1.54
same,z-score,[7],-0.747 (inactive)
same,z-score,[8],-0.479
same,z-score,[9],-0.0298
same,z-score,[10],-0.359 (inactive)
same,z-score,[11],-0.31
same,z-score,[12],-0.317 (inactive)
same,z-score,[13],0.114 (inactive)
same,composite z-score,[14],-2.18 (inactive)
same,z-score,[15],1.63 (inactive)
same,z-score,[16],0.0083 (inactive)
same,z-score,[17],0.159 (inactive)
same,z-score,[18],-0.171 (inactive)
same,z-score,[19],0.16
same,composite z-score,[20],-0.282
CC(C)C[C@@H]1NC(=O)[C@H]2C[C@@H](C(=O)O)[C@@H](c3cccc(OCCO)c3)N2C1=O,z-score,[1],-0.218
same,z-score,[2],-0.234
same,z-score,[3],-0.072
same,z-score,[4],-1.36
same,z-score,[5],-0.0757
same,z-score,[6],0.664
same,z-score,[7],-0.115 (inactive)
same,z-score,[8],-0.0946
same,z-score,[9],-0.449
same,z-score,[10],0.668 (inactive)
same,z-score,[11],0.109
same,z-score,[12],-0.25 (inactive)
same,z-score,[13],-0.636 (inactive)
same,composite z-score,[14],-1.19 (inactive)
same,z-score,[15],0.202 (inactive)
same,z-score,[16],-0.79 (inactive)
same,z-score,[17],-0.191 (inactive)
same,z-score,[18],0.421 (inactive)
same,z-score,[19],0.462
same,composite z-score,[20],0.0845
COCCOC(=O)N1C(=O)[C@@]2(c3cc(C#CCC(C(=O)OC)C(=O)OC)ccc31)[C@H](c1ccc(O)cc1)N1[C@H](c3ccccc3)[C@H](c3ccccc3)OC(=O)[C@H]1[C@@H]2C(=O)N1CCc2cc(OC)c(OC)cc2C1,z-score,[1],0.393
same,z-score,[2],0.632
same,z-score,[3],0.806
same,z-score,[4],-0.243
same,z-score,[5],-3.34
same,z-score,[6],0.763
same,z-score,[7],-0.291 (inactive)
same,z-score,[8],-1.15
same,z-score,[9],0.22
same,z-score,[10],0.742 (inactive)
same,z-score,[11],-0.347
same,z-score,[12],-0.672 (inactive)
same,z-score,[13],0.222 (inactive)
same,composite z-score,[14],-0.118 (inactive)
same,z-score,[15],0.008 (inactive)
same,z-score,[16],0.494 (inactive)
same,z-score,[17],0.109 (inactive)
same,z-score,[18],0.588 (inactive)
same,z-score,[19],-0.92
same,composite z-score,[20],-0.0233
CN1C(=O)C2CC=C(C3=CCO[C@@H]3[C@H]3CCCN3S(=O)(=O)c3ccccc3[N+](=O)[O-])CC2C1=O (stereo not given in full),z-score,[1],-0.477
same,z-score,[2],0.102
same,z-score,[3],0.302
same,z-score,[4],-0.355
same,z-score,[5],-0.0289
same,z-score,[6],-1.25
same,z-score,[7],-0.655 (inactive)
same,z-score,[8],-0.12
same,z-score,[9],-0.242
same,z-score,[10],0.47 (inactive)
same,z-score,[11],0.277
same,z-score,[12],0.175 (inactive)
same,z-score,[13],-0.354 (inactive)
same,composite z-score,[14],-0.912 (inactive)
same,z-score,[15],0.425 (inactive)
same,z-score,[16],0.0123 (inactive)
same,z-score,[17],0.527 (inactive)
same,z-score,[18],0.189 (inactive)
same,z-score,[19],0.0213
same,composite z-score,[20],-0.187
